# Calls of active or inactive are those of the source. How the source made its calls: active means hit-call score of the fitted dose curve at least 0.9, where 1 is the maximum; inactive means score below 0.9.
# Molecular target: human Matrix Metallopeptidase 9 (MMP9), MMP9 (gene 4318) (UniProt P14780)
# Assay: ERF_FR_ENZ_hMMP9: Eurofins (ERF) Enzymatic LeadHunter Assay for human Matrix Metallopeptidase 9 (MMP9)
# Experimental: ERF_FR_ENZ_hMMP9 is a biochemical, single-readout assay that uses extracted gene-proteins in a cell-free assay. Measurements were taken 1.5 hour after chemical dosing in a 96-well plate. See MMP9 Human Matrix Metallopeptidase Enzymatic Assay, Cerep.ERF_FR_ENZ_hMMP9 is an assay component calculated from the ERF_FR_ENZ_hMMP9 assay. It is designed to measure enzyme activity using a type of enzyme reporter as detected by fluorescence intensity with fluorimetry technology.Data from the assay component ERF_FR_ENZ_hMMP9 was analyzed at the assay endpoint, ERF_FR_ENZ_hMMP9, in the positive analysis fitting direction relative to DMSO as the negative control and baseline of activity. Using a type of enzyme reporter, loss-of-signal activity can be used to understand changes in enzymatic activity as they relate to gene MMP9. To generalize the intended target to other relatable targets, this assay endpoint is annotated to the protease intended target family, where the subfamily is matrix metallopeptidase.
# […] are incubated for 60 minutes at room tempreature with Mca-PLGL-Dap(Dnp)-AR-NH2 (7.5 uM) as sunstrate and […] as control inhibitor. Test Sample Requirements: Minimum for 1) Screen: 60 ul of 10 mM stock -OR- 1 mg (pre-weighed) for 10 uM final testing. 2) Dose Response: 90 ul of 10 mM stock -OR- 1 mg (pre-weighed) for a top concentration at 10 uM.
# Sequence of human Matrix Metallopeptidase 9 (MMP9), MMP9 (gene 4318) (P14780 whole entry, looked up): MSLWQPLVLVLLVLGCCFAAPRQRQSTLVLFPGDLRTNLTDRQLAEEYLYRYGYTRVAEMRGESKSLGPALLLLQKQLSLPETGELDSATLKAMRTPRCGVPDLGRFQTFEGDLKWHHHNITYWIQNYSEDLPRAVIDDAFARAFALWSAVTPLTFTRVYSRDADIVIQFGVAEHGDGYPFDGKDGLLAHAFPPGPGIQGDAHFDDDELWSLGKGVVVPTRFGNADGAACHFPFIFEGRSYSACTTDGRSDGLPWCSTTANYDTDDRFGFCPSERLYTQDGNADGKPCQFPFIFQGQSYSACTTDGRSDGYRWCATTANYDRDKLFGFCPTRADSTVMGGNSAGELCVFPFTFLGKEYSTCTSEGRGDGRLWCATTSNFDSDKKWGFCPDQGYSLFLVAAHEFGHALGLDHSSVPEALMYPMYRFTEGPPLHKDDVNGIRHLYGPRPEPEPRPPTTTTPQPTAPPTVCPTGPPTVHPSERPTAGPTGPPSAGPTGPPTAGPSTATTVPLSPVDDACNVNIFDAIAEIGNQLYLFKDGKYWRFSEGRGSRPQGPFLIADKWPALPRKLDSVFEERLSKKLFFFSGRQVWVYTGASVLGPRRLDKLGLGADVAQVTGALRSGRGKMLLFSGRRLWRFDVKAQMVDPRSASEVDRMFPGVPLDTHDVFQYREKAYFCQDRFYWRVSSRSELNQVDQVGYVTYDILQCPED
row,SMILES,outcome
1,O=C(/C=C/c1ccc(O)cc1)CC(=O)/C=C/c1ccc(O)cc1,inactive
